FLuc counter = firefly luciferase modulation, counter-screen for miR-21 project; P08659; purified FLuc, Km substrates, luminescence inhibition; Potency, µM (top dose mostly 57.5 µM), inactives show top-dose activity change, negative = inhibition, hits mostly inhibitors; 360,000 tested, 6.9% active; AID 588342;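 further: plate controls were vehicle for no effect and reference inhibitor for full effect; nearly all actives have a fitted effect of over 55% in size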
Target sequence (P08659 whole entry, looked up): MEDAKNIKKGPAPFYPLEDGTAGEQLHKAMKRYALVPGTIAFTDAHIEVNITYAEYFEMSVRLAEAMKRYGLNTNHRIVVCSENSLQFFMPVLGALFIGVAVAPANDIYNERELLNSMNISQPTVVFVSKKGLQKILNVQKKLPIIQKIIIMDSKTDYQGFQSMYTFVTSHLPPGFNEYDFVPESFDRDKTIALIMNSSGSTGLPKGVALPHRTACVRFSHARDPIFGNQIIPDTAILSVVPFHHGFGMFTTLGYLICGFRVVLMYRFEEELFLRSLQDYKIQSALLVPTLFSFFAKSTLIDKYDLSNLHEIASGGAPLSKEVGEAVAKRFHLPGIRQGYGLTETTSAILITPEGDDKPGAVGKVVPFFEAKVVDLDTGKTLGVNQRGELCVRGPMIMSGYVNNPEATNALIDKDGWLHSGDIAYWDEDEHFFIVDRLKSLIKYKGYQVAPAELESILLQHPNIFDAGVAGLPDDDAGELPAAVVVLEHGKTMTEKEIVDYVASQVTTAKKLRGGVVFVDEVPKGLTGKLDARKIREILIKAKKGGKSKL
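Biochemical qHTS of compounds, final roughly 60 µM downward over six points, against 10 nM purified firefly luciferase using Km concentrations of substrates (10 uM D-luciferin, 10 uM ATP) in Tris acetate pH 7.5 buffer; luminescence output.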
NPC1 prom act = activates the NPC1 promoter; Huh7 NPC1 promoter luciferase reporter, 24 h; Potency, µM (top dose mostly 9.22 µM), for the others: at the top dose activation, actives largely listed as activators; 320,000 tested, 2.4% active; AID 485313; further: % of control where 0% means no effect; nearly all actives have a fitted effect of over 60% in size
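Luciferase expression driven by the NPC1 promoter was measured in stably transfected Huh7 cells after a 24 h compound incubation, using a luciferase reagent and a luminescence read.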
p53 reactivation = restores transcriptional activity of mutant p53; H1299 p53-A138V BP100-luciferase reporter, luminescence, 24 h; 320,000 tested, 0.063% active; Potency, µM (series often up to 92.2 µM), without a hit: at the highest dose activity change, positive = activation, usual class: activators; further: % of control where 0% means no effect; nearly all actives have a fitted effect of over 45% in size
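H1299 (p53-null), stable ts p53-A138V + BP100-Luc; 1000 cells/well, Opti-MEM/10% FBS; cpd 4 pt, 1:5; 24 h, 37 deg C, 5% CO2; detection reagent 10 min RT; luminescence.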
Rab9 prom act = activators of Rab9 promoter; Huh7 Rab9 promoter-luciferase reporter, luminescence, 24 h; Potency, µM (series often up to 9.22 µM), without a hit: at the highest dose activation, negative = inhibition, hits mostly activators; 320,000 tested, 2.8% active; AID 485297; further: % of control where 0% means no effect; nearly all actives have a fitted effect of over 60% in size
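Luminescence from Amplite-detected luciferase (10 minutes, ambient) reports Rab9 promoter activation. Before that, stable Rab9-luciferase Huh7 cells (1500/well, reduced-serum OP-MEM I plus 10% FBS) were exposed to compound for 24 hours at 37C.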
ELG1 genotoxic = genotoxicity induction in ELG1-luciferase HEK293T cells | HEK293T ELG1-luciferase reporter, luminescence, 16 h | Potency, µM (titrated, usually from 46 µM), for the others: at the highest dose activity change, positive = activation, most hits filed as activators | 330,000 tested, 1.3% active | AID 504466; further: % of control where 0% means no effect; nearly all actives have a fitted effect of over 60% in size
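ELG1-luciferase HEK293T cells, 2,000/well; compound pinned in; 16 hr, 37 °C, 5% CO2; ONE-Glo, 30 min RT; luminescence on CCD imager.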
SMN2 splice enh = increases expression of the SMN2 splice variant. HEK293 SMN2-luciferase splicing reporter, luminescence, 30-36 h. Potency, µM (doses to about 46.1 µM), inactives show at the top dose activity change, positive = activation, usual class: activators. 210,000 tested, 2.8% active. AID 1458; further: % of control where 0% means no effect; nearly all actives have a fitted effect of over 55% in size
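HEK293 cells carry an SMN2 minigene-luciferase reporter in which exon 7 inclusion puts luciferase in frame. Cells were seeded at 2000 cells/well, attached for 10-12 hours, then exposed to compounds for 30-36 hours at 37C before ONE-Glo luminescence.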
* marks the source's active call; other numbers are inactive results; [ ] = remark or other dose. Shown are actives, neighbours in structure and some others; about 7.4% of the full set was active somewhere. The call rests on the fitted dose curve; in most records, active means well fitted curve in the direction sought with a large enough effect; inconclusive means small, poorly fitted or top-dose-only effect, or another doubt; inactive means no such curve, though single readings can be large; an effect the other way counts as inactive or inconclusive. Potency means the concentration at half of the fitted maximal effect.

Results for CC(C)Oc1ccc(C(=O)NC2=NCCS2)cc1 ?
FLuc counter: 6µM*; NPC1 prom act: 0.71µM*; p53 reactivation: 21%; Rab9 prom act: 0.45µM*; ELG1 genotoxic: inconclusive; SMN2 splice enh: 2.5µM*

How did Nc1ccccc1SCC(=O)Nc1ccc2c(c1)OCO2 do in these assays?
FLuc counter: 2%; NPC1 prom act: inconclusive; p53 reactivation: -4%; Rab9 prom act: 4µM*; ELG1 genotoxic: 0%

Results for COCCn1c(=O)c(-c2ccc(F)cc2)nc2cnc(Oc3ccc(OC)cc3)nc21 ?
SMN2 splice enh: -7%

Results for Cc1ccccc1N1C(=O)c2cc(S(N)(=O)=O)c(Cl)cc2N[C@H]1C ?
SMN2 splice enh: -5%[20.6 µM]

Results for Cc1ccccc1-c1cnn(-c2cccc([N+](=O)[O-])c2)c1N ?
FLuc counter: -20%; NPC1 prom act: 3%; p53 reactivation: 1%; Rab9 prom act: 25%; ELG1 genotoxic: -1%; SMN2 splice enh: 12%

What do the screens show for `COc1ccc(-c2cc(C(=O)OCC(=O)N3CCOCC3)c3ccccc3n2)cc1`?
p53 reactivation: -15%; ELG1 genotoxic: 1%

Results for S=c1[nH]nc(-c2cc(-c3ccccc3)n[nH]2)n1/N=C/C=C/c1ccco1 ?
FLuc counter: 13µM*; NPC1 prom act: -3%; p53 reactivation: 8%; Rab9 prom act: 0%; ELG1 genotoxic: 5%

What do the screens show for `COc1cc2c(cc1OC)/C(=C/C(=O)c1ccc(C)cc1)NCC2`?
FLuc counter: 17µM*; NPC1 prom act: -2%; p53 reactivation: -6%; Rab9 prom act: 6%; ELG1 genotoxic: 7%

How did CC(/C=N/NC(=O)c1ccccn1)=C\c1ccco1 do in these assays?
FLuc counter: 3.8µM*; NPC1 prom act: 1.4µM*; p53 reactivation: 7%; Rab9 prom act: 1.4µM*; ELG1 genotoxic: inconclusive

Results for Cc1ccc(C2CCN(C(=O)Nc3ccc(Cl)c(Cl)c3)C2)cc1 (stereo not given) ?
FLuc counter: 4.8µM*

What do the screens show for `COc1ccc(C(=O)NNC2=CC(=O)CC(C)(C)C2)cc1`?
FLuc counter: 2%; NPC1 prom act: -11%; p53 reactivation: 3%; Rab9 prom act: -1%; ELG1 genotoxic: 3%; SMN2 splice enh: -7%[1.84 µM]

Results for COC(=O)c1ccc(C(NC(=O)OCc2ccccc2)/C(C)=C/[C@@H](C)C(=O)N(C)Cc2cccnc2)cc1 (stereo not given in full) ?
SMN2 splice enh: -4%

What do the screens show for `CSc1ccccc1-c1nnc(-c2ccc(Cl)c(Cl)c2)o1`?
FLuc counter: 7.6µM*; NPC1 prom act: inconclusive; p53 reactivation: inconclusive; Rab9 prom act: inconclusive; ELG1 genotoxic: inconclusive; SMN2 splice enh: 12%

Results for FC(F)(F)C1=Nc2cccc3cccc(c23)N1 ?
FLuc counter: inconclusive; NPC1 prom act: 0%; p53 reactivation: -8%; Rab9 prom act: 0%; ELG1 genotoxic: -2%

What do the screens show for `C/C(=N\Nc1nccnc1Cl)c1ccc(Cl)c(Cl)c1`?
FLuc counter: 21µM*; NPC1 prom act: 18%; p53 reactivation: 6%; Rab9 prom act: 18%; ELG1 genotoxic: 7%

What do the screens show for `Cc1cc(=Nc2ccc3c(c2)c(N)cc(C)[n+]3C)nc(N)n1C`?
SMN2 splice enh: -6%[9.22 µM]

What do the screens show for `COc1ccc(S(=O)(=O)N(CC(=O)Nc2ccccc2Cl)Cc2ccccc2)cc1`?
FLuc counter: -3%

How did COc1ccc2c(c1)CC/C(=C\c1ccc(C)o1)C2=O do in these assays?
FLuc counter: 2.4µM*; NPC1 prom act: 2.5µM*; p53 reactivation: inconclusive; Rab9 prom act: 2.8µM*; ELG1 genotoxic: inconclusive

Screening results from PubChem.
